Source: PubChem BioAssay (The Scripps Research Institute Molecular Screening Center)
Most compounds without a hit are left out; they make up all but 3.5% or so of the library.
TEAD-YAP inh: TEAD-YAP interaction inhibition, primary screen, TEAD-YAP interaction inhibitor project, luminescence, HEK-TIYL cells; TEAD-Gal4/YAP UAS-luciferase luminescence; inhibition, % at 9.12 µM; 640,000 tested, 1.4% active; AID 1259422, 2018; in the data active = inhibition above about 32%;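 note: 0% = median of test compound wells and 100% = reference inhibitor wells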
GPR151 activ: activators of human GPR151, primary screen, cell-based, PathHunter beta-arrestin, luminescence. PathHunter beta-arrestin GPR151 cells. activation, % at 11.2 µM. 650,000 tested, 1% active. AID 1508602, 2020; in the data active = activation above about 4.9%;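 note: 0% = median of compound wells and 100% = cells with positive control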
Target sequence (Q8TDV0 whole entry, looked up): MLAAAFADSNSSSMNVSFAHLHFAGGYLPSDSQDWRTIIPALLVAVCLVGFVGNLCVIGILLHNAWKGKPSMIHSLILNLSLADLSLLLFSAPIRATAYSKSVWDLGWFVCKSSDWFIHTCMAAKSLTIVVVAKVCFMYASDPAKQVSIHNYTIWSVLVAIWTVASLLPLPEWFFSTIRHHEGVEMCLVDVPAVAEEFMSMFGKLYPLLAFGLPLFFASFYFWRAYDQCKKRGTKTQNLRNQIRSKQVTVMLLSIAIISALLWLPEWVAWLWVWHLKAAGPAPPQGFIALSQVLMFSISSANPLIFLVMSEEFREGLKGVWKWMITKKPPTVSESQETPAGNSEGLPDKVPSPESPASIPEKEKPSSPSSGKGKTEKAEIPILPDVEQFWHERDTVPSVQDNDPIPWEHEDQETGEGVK
MITF primary: MITF inhibitors, primary screen, biochemical, AlphaScreen, human | 650,000 tested, 0.91% active | Microphthalmia-associated transcription factor (Homo sapiens), O75030 | AID 1259374, 2018 | AlphaScreen MITF homodimerization, bead proximity signal | inhibition, % at 2.6 µM; in the data active = inhibition above about 50%;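 note: 0% = vehicle wells with protein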
FBW7 activator: FBW7 E3 ligase activators, primary screen, biochemical, AlphaScreen, human | F-box/WD repeat-containing protein 7 (Homo sapiens), Q969H0 | 650,000 tested, 0.13% active | normalized activity (activation), % at 26.1 µM | AlphaScreen FBW7–phospho-cyclin E peptide binding, activator screen; in the data active = normalized activity above about 1.9%;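 note: purified mutant Fbw7 with reduced substrate affinity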
The depositor's hits bear a star.

SMILES | TEAD-YAP inh | GPR151 activ | MITF primary | FBW7 activator
Cc1ncc([N+](=O)[O-])n1S(=O)(=O)c1ccccc1 | 11 | 0 | 11 | 0
Cc1ccc(C(=O)n2c(N)nc3ccccc32)cc1 | 91* | -8 | -5 | 0
CC(C)n1c(CN(C)Cc2ccccc2)nc2c1c(=O)n(C)c(=O)n2C | 50* | 2 | 7 | 0
C=CCNc1nc2c(c(=O)n(C)c(=O)n2C)n1CCC(C)C | 33* | 0 | 19 | 1
CCOC(=O)C(C)(C)N(Cc1ccccc1C)S(=O)(=O)c1ccc([N+](=O)[O-])cc1 | -2 | 0 | 22 | 0
CCOc1ccccc1NC(=O)C(C)Oc1ccc(OC)cc1 (stereo not drawn) | 48* | 0 | -3 | 0
COC(=O)c1ccccc1OCCCOc1ccc(C)cc1OC | -12 | -2 | 13 | 0
COc1cc(OC)cc(C(=O)Nc2c(C)n(C)n(-c3ccccc3)c2=O)c1 | 6 | 0 | 13 | 0
Cc1ccc([N+](=O)[O-])cc1N/C=C/[N+](=O)[O-] | -2 | 0 | 5 | 0
O=C(Nc1cc(C(F)(F)F)ccc1N1CCCC1)c1cc([N+](=O)[O-])ccc1Cl | 86* | -1 | 7 | 0
Oc1ccc(-c2cn3ccsc3n2)cc1 | 73* | -2 | 12 | 0
Cc1ccccc1-n1c(SCC(=O)Nc2nccs2)nnc1-c1ccncc1 | 21 | -1 | 0 | 0
CCn1c2ccccc2c2cc(CN3CCN(C(=O)c4ccccc4)CC3)ccc21 | -1 | 0 | 23 | 0
O=C(NCCN1CCN(c2cccc(Cl)c2)CC1)Nc1ccccc1 | 2 | 0 | -11 | 0
CCOC(=O)C1CCCn2c1nc1c(c2=O)CCCC1 (stereo not drawn) | 7 | 0 | 2 | 0
COc1ccccc1OCc1nnc(SCC(=O)N(C)C)o1 | -8 | 0 | -5 | 1
Cc1ccc(-c2cccc3cnc(Nc4ccc(C(=O)N5CCCC5)cc4)nc23)cn1 | 50* | -2 | 9 | 0
CNC(=O)c1ccccc1Nc1cc(Nc2ccc(C(=O)N3CC[C@H](O)C3)cc2OC)ncc1C(F)(F)F | 33* | 1 | 15 | 0
Cc1nnc2c(N3CCN(c4ccccc4)CC3)nc3ccccc3n12 | -4 | -2 | -7 | 0
Cc1ccc(C(=O)NC(=S)Nc2cccc(C(=O)O)c2)cc1 | 75* | -6 | 2 | 0
CN(C)S(=O)(=O)c1ccc(C(=O)OCC(=O)Nc2ccc(C#N)cc2)cc1 | 2 | 0 | 6 | 0
O=C(Nc1ccccc1C(=O)O)c1ccc2c(c1)C(=O)N(c1ccc(Sc3ccc([N+](=O)[O-])cc3)cc1)C2=O | -6 | 3 | -10 | 0
CCN=C1S/C(=C\c2ccc(-c3cccc(C(=O)O)c3)o2)C(=O)N1CC | 34* | 1 | 8 | 0
CC(=O)N1N=C(c2c(-c3ccccc3)c3cc(Br)ccc3[nH]c2=O)CC1c1ccco1 (stereo not drawn) | 3 | -1 | 16 | 1
N#Cc1ccccc1NC(=O)CSc1nc(-c2ccccc2)cc(=O)[nH]1 | -5 | -1 | 0 | 0
SMILES | TEAD-YAP inh | GPR151 activ | MITF primary | FBW7 activator
COc1ccc(C(=O)O/N=C/c2ccc(N(C)C)cc2)cc1 | -3 | 2 | -1 | 0
Nc1nc(-c2ccc(O)c(O)c2)cs1 | 3 | 0 | 79* | 0
CC1CC(C)CN(c2ncnc3c2cnn3-c2ccc(Cl)cc2)C1 (stereo not drawn) | 34* | 1 | -12 | 0
Cc1cc(N2CCNCC2)nc(-c2ccccc2O)n1 | 4 | 2 | 16 | 0
CCOc1ccc(/C(O)=C/c2nc3cc(S(=O)(=O)CC)ccc3oc2=O)cc1 | 5 | 0 | 25 | 0
CCOc1cccc(/C=N\NC(=O)c2ccc(Br)cc2)c1O | 13 | -1 | 20 | -1
CCOC(=O)c1[nH]c(C)c(C(=O)Nc2cc(Cl)ccc2C)c1C | 47* | 0 | -10 | 0
CC[n+]1c(/C=C(/C)OC)sc2ccccc21 | 33* | -1 | 3 | 0
CCN(CC)CCNC(=O)c1cc(Sc2nnc(C)s2)nc2ccccc12 | -7 | 1 | -3 | 0
COCCn1c(=O)n(CC(=O)N2CCC(C(N)=O)CC2)c2cccnc21 | 5 | -2 | 3 | 5.7*
CCCc1[nH]nc2c1C(c1ccccc1[N+](=O)[O-])C(C#N)=C(N)O2 (stereo not drawn) | 9 | 1 | 12 | -1
NS(=O)(=O)c1ccc(NC(=S)NC(=O)COc2ccc([N+](=O)[O-])cc2)cc1 | -3 | 1 | -6 | 0
Cc1ccc(Cn2nnc3c(=O)[nH]c(C4CCN(C(=O)c5ccco5)CC4)nc32)cc1 | 7 | 1 | 24 | 0
Cc1ncc(CO)c(/C=N/Nc2nc3ccccc3[nH]2)c1O | -11 | 1 | 86* | -1
Cc1c(=O)n(OCc2cccc(F)c2)c2ccccc2[n+]1[O-] | 1 | 1 | 2 | 0
COc1ccc(-c2nc(NCCc3ccc(O)cc3)c3ncn(C(C)C)c3n2)cn1 | 65* | -1 | 5 | 0
COc1ccc(S(=O)(=O)Nc2cc3c(C(C)=O)c(C)oc3c3ccccc23)cc1 | 69* | 3 | -3 | 0
COc1ccc(C)cc1NS(=O)(=O)c1cccc(C(=O)O)c1 | -2 | 0 | 19 | 1.9*
CC(C)C(=O)Nc1ccc(-c2nc3cccnc3s2)cc1 | 87* | -5 | 12 | 0
O=C(CC1NCCNC1=O)Nc1ccccc1 (stereo not drawn) | -1 | 0 | -7 | 0
COC(=O)c1ccc(/C=N/NC(=O)c2ccoc2C)cc1 | 35* | -9 | -7 | 0
Oc1ccccc1/C=N\Nc1ccccn1 | -70 | 1 | 82* | -1
N#CC1=C(S)N(c2ccccc2)C(c2ccco2)NC1=O (stereo not drawn) | -5 | 0 | -3 | 0
CCOC(=O)c1sc(NC(=O)c2ccc(N3C(=O)c4ccccc4C3=O)cc2)nc1C | -5 | 0 | -1 | 0
CCOc1cc(/C=C(/C#N)C(=O)Nc2ccc(O)cc2)ccc1O | 50* | 1 | -12 | 0
SMILES | TEAD-YAP inh | GPR151 activ | MITF primary | FBW7 activator
COc1cccc(C(=O)/C=C/Nc2ccc(F)cc2F)c1 | 71* | -4 | 9 | 0
CCc1ccc2nc(N3CCC(C(=O)NC(C)C)CC3)sc2c1 | 40* | 1 | -10 | 0
CCOc1ccc(CSc2n[nH]c(CC)n2)cc1 | -5 | -1 | 6 | 0
COc1cccc(Nc2nc(N3CCN(c4cccc(Cl)c4)CC3)nc3c2cnn3C)c1 | 1 | 1 | 10 | 0
CC1=CC2=NC(=O)/C(=C\c3cc(C)n(-c4cc(C)cc(C)c4)c3C)C(=N)N2O1 | 55* | 1 | 4 | 0
CCCCCCOc1ccc(C(=O)Nc2nc3ccccc3s2)cc1 | 7 | 0 | 9 | 0
